This is a sample that favours compounds with a hit; in the whole collection about 2.7% have one here.
HEK293 tox: cytotoxicity in counter-screen for GLP-1R inverse agonists. HEK293 cAMP-luciferase reporter cells, luminescence, 24 h. Potency, µM (titrated, usually from 38.3 µM), actives largely listed as inhibitors. 0.13% of 410,000 active. AID 624418;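 further: loss of luciferase light is scored as toxicity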
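1536-well qHTS counterscreen of the MLSMR; 200 cells/uL, 12 h pre-incubation, 23 nL cpd, 24 h at 37 deg C 5% CO2, luciferase detection reagent, 12 min RT, luminescence. Inhibition = undesired.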
mIDH1 inhibitor: blocks human mutant IDH1 R132H enzyme. O75874. IDH1-R132H enzyme, NADPH consumption, diaphorase/resazurin fluorescence. Potency, µM (highest dose often 76.6 µM), hits mostly inhibitors. 0.093% of 390,000 active. AID 602179; further: nearly all actives have a fitted effect of over 65% in size
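IDH1-R132H (0.5 ug/mL) preincubated 30 min with compound, then NADPH (0.016 mM) and alpha-KG (2 mM) added; 80 min at RT, pH 7.5. Remaining NADPH coupled via diaphorase/resazurin to fluorescence (540/590 nm); concentration-response curves normalized to no-enzyme control.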
rTrxR1 inhibitor: blocks rat thioredoxin reductase 1. recombinant rTrxR1, NADPH fluorescence consumption, selenite substrate. AID 588453. O89049. Potency, µM (series often up to 114 µM), usual class: inhibitors. 1% of 390,000 active; further: nearly all actives have a fitted effect of over 65% in size
Target sequence (O89049 whole entry, looked up): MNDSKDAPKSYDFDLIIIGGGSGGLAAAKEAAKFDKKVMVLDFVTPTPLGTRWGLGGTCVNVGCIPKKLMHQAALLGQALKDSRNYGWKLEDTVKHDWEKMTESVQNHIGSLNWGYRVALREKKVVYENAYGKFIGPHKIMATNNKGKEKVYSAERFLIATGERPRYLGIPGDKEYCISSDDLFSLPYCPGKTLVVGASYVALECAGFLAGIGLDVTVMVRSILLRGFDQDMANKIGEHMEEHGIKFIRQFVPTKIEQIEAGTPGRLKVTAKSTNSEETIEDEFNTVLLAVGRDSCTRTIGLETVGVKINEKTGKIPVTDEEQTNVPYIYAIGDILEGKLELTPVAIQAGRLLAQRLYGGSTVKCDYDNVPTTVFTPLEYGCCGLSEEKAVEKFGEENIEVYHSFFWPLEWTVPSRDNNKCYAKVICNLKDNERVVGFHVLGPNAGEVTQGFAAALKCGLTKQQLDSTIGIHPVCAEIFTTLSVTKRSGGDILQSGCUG
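Rat TrxR1 (90 nM in the dispensed reagent) was pre-reduced with 400 uM NADPH for 5 min at room temperature, then incubated with compound for 15 min. After 400 uM selenite was added, NADPH fluorescence (Ex 340/Em 450 nm) was followed for 8 min.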
GLP1R inv ag: inverse agonists of human GLP-1 receptor. Potency, µM (series often up to 38.3 µM), hits mostly inhibitors. 1.6% of 410,000 active. AID 624417. HEK293 GLP-1R CRE-luciferase, luminescence, 24 h; GLP-1R form is constitutively active. P43220; further: nearly all actives have a fitted effect of over 55% in size
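Inverse agonists were sought by their lowering of basal cAMP reporter luciferase output in HEK293 cells stably carrying constitutively active human GLP-1R, after 24 h compound treatment.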
TrxR1 substrate: substrates of rat thioredoxin reductase 1; Potency, µM (top dose mostly 114 µM); purified TrxR1 substrate turnover, NADPH consumption readout; O89049; 0.01% of 390,000 active; AID 588456; further: nearly all actives have a fitted effect of over 50% in size
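Rat TrxR1, dispensed at 90 nM, was prereduced with 400 uM NADPH (final) for 5 min at ~22 deg C, then incubated with compound 15 min before 400 uM selenite. A first-read NADPH fluorescence drop versus no-compound background flagged substrates.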
GLP-1R agonist: GLP-1 receptor (human) agonism | HEK293 GLP-1R CRE-luciferase, luminescence, 4-6 h; cells express a hypersensitive GLP-1R form | Potency, µM (top dose mostly 45.6 µM), actives largely listed as activators | P43220 | 0.007% of 380,000 active
Hits are given with their value; . = inactive; ? = inconclusive; / = no result shown; [ ] = another dose, or the depositor's remark. The call rests on the fitted dose curve; in most records, active means well fitted curve in the direction sought with a large enough effect; inconclusive means small, poorly fitted or top-dose-only effect, or another doubt; inactive means no such curve, though single readings can be large; an effect the other way counts as inactive or inconclusive.

SMILES	HEK293 tox	mIDH1 inhibitor	rTrxR1 inhibitor	GLP1R inv ag	TrxR1 substrate	GLP-1R agonist
NN=C1c2cc(S(=O)(=O)NCCO)ccc2-c2ccc(S(=O)(=O)NCCO)cc21	/	/	.	/	.	/
O=C(CCN1C(=O)c2ccccc2C1=O)Nc1sc2c(c1C(=O)NCc1ccco1)CCCC2	.	.	20µM	.	.	.
Cc1cc(=O)n(Cc2cccc(Cl)c2)c2c1c(C)nn2C	.	.	.	.	.	/
Nc1nc(N)c2cc([N+](=O)[O-])ccc2n1	.	.	.	.	.	.
O=[N+]([O-])c1ccc2c(c1)C=CC2	/	/	13µM	/	.	/
CCN1CCN(Cc2ccc(NC(=O)Nc3ccc(SC)cc3)cc2)CC1	?	.	.	7.9µM	.	.
COc1cccc(OC)c1C(=O)Nc1ccc(-c2nc3ncccc3o2)cc1	.	.	.	.	.	/
CCCN(CCC)c1nc(N)nc(-c2cc(Cl)ccc2OC)n1	.	.	.	8.91µM	.	.
CCOC(=O)c1c(/N=C/N(C)C)sc(/C=N/Nc2ccccc2)c1-c1ccccc1	.	.	.	?	.	.
O=C(CCN1Cc2ccccc2C1)c1ccc2c(c1)OCCO2	.	.	0.32µM	.	.	.
Cc1ccc(CSC2=Nc3ccccc3C3=NC(CCC(=O)N4CCN(c5ccccc5)CC4)C(=O)N23)cc1 (configuration not stated)	.	.	.	.	.	/
CCOC(=O)c1c(NC(=O)c2ccccc2)sc2c1CCc1ccccc1-2	.	.	.	.	.	.
CC(=O)NCCCN(Cc1ccc(Cl)c(Cl)c1)c1ccc(Br)cn1	/	/	.	/	.	/
CCCN1CNc2c(c(=O)[nH]c(=S)n2CCc2ccc(C)c(C)c2)C1	/	/	.	/	.	/
CCSc1ncc(/C=N/Nc2ccccc2)n1C	?	.	.	3.55µM	.	.
CCc1nnc(NS(=O)(=O)c2ccc(NC(=S)NC(=O)c3ccccc3)cc2)s1	.	.	28.2µM	.	.	.
CNc1nc(-c2ccc3c(c2)CCN3C(=O)CC(C)(C)C)c(C)s1	.	.	.	?	.	.
COCCNC(=S)N/N=C(\C)c1ccccc1O	.	.	?	?	.	.
Cc1cc(/C=C2\C=Cc3ccccc32)cc(C)c1N	/	/	.	/	.	/
CCOc1ccc(NC(=O)CN(C)S(=O)(=O)c2ccc3[nH]c4c(c3c2)CCCC4)cc1	.	.	.	11.2µM	.	/
CC(=O)c1ccc(C(=O)N(Cc2cccnc2)c2nc3c(C)c(C)ccc3s2)cc1	.	.	.	.	.	/
Cc1sc2ncn(CC(=O)N(C)c3ccc(C(C)C)cc3)c(=O)c2c1S(=O)(=O)N1CCC(C)CC1	.	.	.	.	.	/
COC(=O)c1ccc(=O)c2nc3/c(=C/O)c(O)cc(=O)c3[nH]c12	?	.	56µM	.	.	.
NC(=O)CCC1NC(=O)C(Cc2ccccc2)NC(=O)C(Cc2ccc(O)cc2)NC(=O)CCSSCC(C(=O)N2CCCC2C(=O)NC(CCCN=C(N)N)C(=O)NCC(N)=O)NC(=O)C(CC(N)=O)NC1=O (configuration not stated)	/	/	/	/	/	.
O=C(NCCc1ccccc1)c1coc(=O)c(Br)c1	5.01µM	.	.	?	.	.
SMILES	HEK293 tox	mIDH1 inhibitor	rTrxR1 inhibitor	GLP1R inv ag	TrxR1 substrate	GLP-1R agonist
COC(=O)[C@@H]1[C@H]2SC(C)(C)[C@H](C(=O)OC)N2C(=O)N1Cc1cc2ccccc2n1S(=O)(=O)c1ccccc1	/	/	.	/	.	/
O=C1ON=C(c2ccc(Cl)cc2)/C1=C/c1ccc(O)cc1	.	.	3.2µM	.	.	.
CC(=O)Nc1ccc(/C(C)=N/Nc2nc(N3CCOCC3)nc(N3CCOCC3)n2)cc1	.[7.66 µM]	.	.	.[7.66 µM]	.	.
COc1ccc(N2CCN(C(=O)C(C)n3c(=O)cc(C(F)(F)F)c4c(C)nn(C)c43)CC2)cc1 (configuration not stated)	.	.	.	.	.	/
COC(=O)c1nn2c(C(F)(F)F)cc(-c3ccc(Br)o3)nc2c1Br	.	.	6.3µM	.	.	.
Cc1ccc(CN(C)C(=O)C2CCCN2C(=O)c2cccs2)o1 (configuration not stated)	.	.	10µM	.	.	.
O/N=C(/c1ccc(Cl)cc1)C1CC1c1ccccc1 (configuration not stated)	.	.	.	?	.	?
Cc1cccc(Oc2ccc(S(=O)(=O)N3CCCCC3)cc2N)c1	.	.	.	10µM	.	.
Cc1c(Cl)ccc2c(C(=O)NCCN3CCCCC3)cc(-c3ccccn3)nc12	?	.	.	3.55µM	.	.
S=C1NCCc2ccccc2C1c1ccccc1 (configuration not stated)	?	.	.	11µM	.	.
Cc1cc(C)c2nc(N(CCCN(C)C)C(=O)c3ccc(S(=O)(=O)N4CC(C)OC(C)C4)cc3)sc2c1 (configuration not stated)	.	.	.	10µM	.	.
COc1ccc(NS(=O)(=O)c2ccc(-n3cccn3)cc2)cc1OC	.	.	.	.	.	/
O=C(NCCc1ccc(Cl)cc1)c1ccc2c(c1)N(Cc1c(F)cccc1Cl)C(=O)CS2	?	.	.	.	.	.
COc1cccc(C(=O)Nc2ccc(-n3nncc3-c3ccccc3)cc2)c1OC	.	.	.	.	.	/
CC(=O)N(c1ccc(Cl)cc1)C1SC(=O)N(c2ccccc2)C1=O (configuration not stated)	/	/	.	/	.	/
c1ccc(C(c2ccccc2)c2noc(CN3CCN(C4CCCC4)CC3)n2)cc1	.	.	.	13µM	.	.
NC(=S)NN=C1CCCCCCCCCC1	?	.	?	?	.	.
CC1CCN(c2nc3ccccc3nc2C(F)(F)F)CC1	.	.	.	.	.	/
O=C(c1ccc2c(c1)N(Cc1ccc(Cl)cc1)C(=O)c1ccccc1S2(=O)=O)N1CCCC1	.	.	.	.	.	.
COc1ccc(C(NC(=O)/C=C\c2ccco2)c2ccc(OC)c(OC)c2)cc1 (configuration not stated)	.	.	8.9µM	.	.	.
CC1=CC(C)(C)Nc2ccc(OC(=O)CN3C(=O)c4ccccc4C3=O)cc21	.	.	.	?	.	.
Cc1ccc(Cn2c(SCC(=O)C(C)(C)C)nc3ccsc3c2=O)cc1	.	.	.	?	.	/
CNC(=O)c1c(NC(=O)c2cc(=O)c3cc(C)c(C)cc3o2)sc2c1CCCC2	.	.	.	.	.	/

Source: PubChem
